“And” between values parts separate entries of the source, which are not always exact repeats. Equal entries are not always repeated. Results filed as inconclusive are left out. A structure can be active in one record and inactive in another. The source made the active and inactive calls. Rule for the calls: active = hit-call score of the fitted dose curve at least 0.9, where 1 is the maximum; inconclusive = response in the unintended direction; inactive = score below 0.9.

Test [1] concerns turtle Androgen Receptor (AR), gene 101947425. Briefly: ATG_trAR_XSP2: Attagene TRANS-FACTORIAL Multi-Species (XSP2) HepG2 Assay for turtle Androgen Receptor (AR) (AID 2283815). An outline of the steps:
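Reporter transcripts were quantified via RT-PCR and capillary electrophoresis and fitted upward against DMSO. Transiently transfected human HepG2 cells carrying NR-Gal4 chimeras were exposed 24 h, with 3 nM 6-alpha-fluorotestosterone plus 1.5 nM norgestrel added.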

In test [2] the target is zebrafish Estrogen Receptor (ER1), esr1 (gene 259252) (UniProt P57717). Nature of the test: ATG_zfER1_XSP2: Attagene TRANS-FACTORIAL Multi-Species (XSP2) HepG2 Assay for zebrafish Estrogen Receptor (ER1) (AID 2283816). The method, boiled down:
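After 24 h compound exposure, RNA from transfected HepG2 cells was reverse-transcribed and reporter transcripts resolved by capillary electrophoresis. The TRANS format reads exogenous zebrafish ER1-Gal4 chimera activity on GAL4-UAS elements; gain of signal against DMSO.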

In test [3] the target is chicken Estrogen Receptor (ERa), ESR1 (gene 396099) (UniProt P06212). Briefly: ATG_chERa_XSP2: Attagene TRANS-FACTORIAL Multi-Species (XSP2) HepG2 Assay for chicken Estrogen Receptor (ERa) (AID 2283817).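 Note: actives raise reporter signal above DMSO so AC50 reflects ER activation.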 The method, boiled down:
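Reporter mRNA induction read by RT-PCR, fluorescent labelling and capillary electrophoresis after 24 h exposure; positive-direction fit against DMSO baseline. HepG2 cells transfected with multiplexed GAL4-UAS units including chicken ERa chimera; medium contained 3 nM 6-alpha-fluorotestosterone plus 1.5 nM norgestrel.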

In test [4] the test system is zebrafish Estrogen Receptor (ER2a), gene 317734. Nature of the test: ATG_zfER2a_XSP2: Attagene TRANS-FACTORIAL Multi-Species (XSP2) HepG2 Assay for zebrafish Estrogen Receptor (ER2a) (AID 2283818).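 Note: hits raise reporter mRNA so AC50 reflects activation of zebrafish ER2a.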 The method, boiled down:
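Multiplexed trans-reporter readout: RT-PCR then capillary electrophoresis of reporter transcripts after 24 h compound treatment. Human HepG2 carries transfected zebrafish ER2a-Gal4 chimera; 3 nM 6-alpha-fluorotestosterone plus 1.5 nM norgestrel present. Induction scored against DMSO.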

Test [5] deals with chicken Androgen Receptor (AR), gene 422165. Briefly: ATG_chAR_XSP2: Attagene TRANS-FACTORIAL Multi-Species (XSP2) HepG2 Assay for chicken Androgen Receptor (AR) (AID 2283819).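 Note: hits raise reporter mRNA above DMSO so potency is for activation.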 An outline of the steps:
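Readout is reporter mRNA induction via RT-PCR/capillary electrophoresis after 24 h chemical exposure, positive direction relative to DMSO. Transiently transfected HepG2 express chimeric chicken AR–GAL4; AR stimulated by 3 nM 6-alpha-fluorotestosterone and 1.5 nM norgestrel.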

The test system of test [6] is frog Estrogen Receptor (ER), gene 398734. Briefly: ATG_frER1_XSP2: Attagene TRANS-FACTORIAL Multi-Species (XSP2) HepG2 Assay for frog Estrogen Receptor (ER) (AID 2283821).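 Note: hits raise reporter mRNA above DMSO baseline so potency means agonist or activator.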 On the procedure:
ATG_XSP2_multi-species_TRANS is a cell-based, multiplexed assay created by modifying the existing Attagene TRANS-FACTORIAL system to include a panel of nuclear receptors from some or all the following species: human (Homo sapiens), mouse (Mus musculus), frog (Xenopus laevis), zebrafish (Danio rerio), chicken (Gallus gallus), and turtle (Chrysemys picta). The ECOTOX-FACTORIAL format uses HepG2, a human liver cell line, with measurements taken at 24 hours after chemical dosing in a 24-well plate. Xsp2 included 3 nM 6-alpha-fluorotestosterone and 1.5 nM norgestrel to stimulate the androgen receptor.ATG_frER1_XSP2 is one of 29 assay components measured or calculated from the ATG_XSP2_multi-species_TRANS assay. It is designed to make measurements of mRNA induction, a form of inducible reporter, as detected with fluorescence intensity signals by Reverse transcription polymerase chain reaction (RT-PCR) and Capillary electrophoresis technology.The assay endpoint ATG_frER1_XSP2 was analyzed in the positive analysis fitting direction relative to DMSO as the negative control and baseline of activity. Using a type of inducible reporter, measures of mRNA for gain-of-signal activity can be used to understand the reporter gene at the transcription factor-level as they relate to the gene ER. Furthermore, this assay endpoint can be referred to as a primary readout, because this assay has produced multiple assay endpoints where this one serves a reporter gene function. To generalize the intended target to other relatable targets, this assay endpoint is annotated to the nuclear receptor intended target family, where the subfamily is steroidal.
Human liver HepG2 cells are transiently transfected with multiple reporter transcription units (MRTUs) in 6-well plates using FuGene 6 reagent (Roche; 3 ml FuGene/1 mg DNA). The MRTU constructs are regulated by a cis-regulating element (promoter). […] A major difference between the CIS and TRANS system is that in CIS activities of endogenous TFs are measured, whereas the TRANS assay evaluates changes in activities of exogenous, chimeric NR-Gal4 proteins. […] At the end of 24 hour incubation, total RNA was isolated using TriZol reagent (Invitrogen). The isolated RNA is then reverse-transcribed using oligo(dT) primer and Mo-MLV reverse transcriptase (Invitrogen) with DNAse I (Ambion) treatment for 30 min. The one-tenth of the produced cDNA was amplified by PCR using Taq DNA polymerase (Invitrogen) and two reporter sequence-specific primers. The PCR products were fluorescently labeled by primer extension with 6-arboxyfluorescein (6-FAM) 5'-labeled reporter sequence-specific primer (2 min at 95 C, 20 s at 68 C and 10 min at 72 C) and these products were digested with 5U of HpaI (New England Biolabs) for 2h at 37 C. The fragments were purified using Qiaquick PCR columns (Qiagen), analyzed on an ABI 3130xL genetic analyzer (Applied Biosystems) with peak positions identified by using a set of X-rhodamine (ROX)-labeled MapMarker1000 molecular weight standards (BioVentures). The raw capillary electrophoresis data was processed using Attagraph software (Attagene).

The subject of test [7] is zebrafish Estrogen Receptor (ER2b), gene 317733. Briefly: ATG_zfER2b_XSP2: Attagene TRANS-FACTORIAL Multi-Species (XSP2) HepG2 Assay for zebrafish Estrogen Receptor (ER2b) (AID 2283823).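 Note: fitted upward as reporter gain over DMSO so potency reflects activation.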 An outline of the steps:
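Cells used were HepG2, transiently transfected with chimeric nuclear receptor-Gal4 reporter units. After 24 h of chemical treatment, reporter transcripts were amplified by RT-PCR, labelled and sized by capillary electrophoresis, with induction analysed relative to DMSO.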

Test [8] concerns frog Androgen Receptor (AR), gene 399456. Nature of the test: ATG_frAR_XSP2: Attagene TRANS-FACTORIAL Multi-Species (XSP2) HepG2 Assay for frog Androgen Receptor (AR) (AID 2283824).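 Note: reporter mRNA from GAL4-UAS units driven by Xenopus AR-Gal4 chimera; actives raise reporter signal above DMSO so AC50 reflects agonist-like induction.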 An outline of the steps: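 Reporter transcript induction, read by RT-PCR with fluorescent capillary electrophoresis, in human liver HepG2 cells carrying an exogenous Xenopus AR-Gal4 fusion and GAL4-driven reporters; chemical exposure 24 hours, activity scored upward against DMSO controls.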

The subject of test [9] is zebrafish Androgen Receptor (AR), gene 100005148. Briefly: ATG_zfAR_XSP2: Attagene TRANS-FACTORIAL Multi-Species (XSP2) HepG2 Assay for zebrafish Androgen Receptor (AR) (AID 2283825).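 Note: hits raise reporter mRNA above DMSO so AC50 reflects agonist-type gain.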 An outline of the steps: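 After 24 h compound exposure in medium with 3 nM 6-alpha-fluorotestosterone plus 1.5 nM norgestrel, HepG2 cells carrying zebrafish AR–GAL4 reporter constructs were assessed for reporter mRNA gain by RT-PCR and capillary electrophoresis.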

The target of test [10] is GAL4 Transcription Factor (Internal Marker), GAL4 (gene 855828) (UniProt P04386). Briefly: ATG_GAL4_XSP2: Attagene TRANS-FACTORIAL Multi-Species (XSP2) HepG2 Assay for GAL4 Transcription Factor (Internal Marker) (AID 2283814).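 Note: GAL4 reporter mRNA background control in MRTU transfected cells not a receptor target.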 An outline of the steps: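 Background-control readout: gain-of-signal fitted against DMSO. After 24 h exposure of transfected HepG2 (MRTU, GAL4-UAS reporters; 3 nM 6-alpha-fluorotestosterone, 1.5 nM norgestrel present), transcripts quantified by RT-PCR and capillary electrophoresis fluorescence.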
GAL4 Transcription Factor (Internal Marker), GAL4 (gene 855828), sequence (P04386 whole entry, looked up, the tested form may be a part): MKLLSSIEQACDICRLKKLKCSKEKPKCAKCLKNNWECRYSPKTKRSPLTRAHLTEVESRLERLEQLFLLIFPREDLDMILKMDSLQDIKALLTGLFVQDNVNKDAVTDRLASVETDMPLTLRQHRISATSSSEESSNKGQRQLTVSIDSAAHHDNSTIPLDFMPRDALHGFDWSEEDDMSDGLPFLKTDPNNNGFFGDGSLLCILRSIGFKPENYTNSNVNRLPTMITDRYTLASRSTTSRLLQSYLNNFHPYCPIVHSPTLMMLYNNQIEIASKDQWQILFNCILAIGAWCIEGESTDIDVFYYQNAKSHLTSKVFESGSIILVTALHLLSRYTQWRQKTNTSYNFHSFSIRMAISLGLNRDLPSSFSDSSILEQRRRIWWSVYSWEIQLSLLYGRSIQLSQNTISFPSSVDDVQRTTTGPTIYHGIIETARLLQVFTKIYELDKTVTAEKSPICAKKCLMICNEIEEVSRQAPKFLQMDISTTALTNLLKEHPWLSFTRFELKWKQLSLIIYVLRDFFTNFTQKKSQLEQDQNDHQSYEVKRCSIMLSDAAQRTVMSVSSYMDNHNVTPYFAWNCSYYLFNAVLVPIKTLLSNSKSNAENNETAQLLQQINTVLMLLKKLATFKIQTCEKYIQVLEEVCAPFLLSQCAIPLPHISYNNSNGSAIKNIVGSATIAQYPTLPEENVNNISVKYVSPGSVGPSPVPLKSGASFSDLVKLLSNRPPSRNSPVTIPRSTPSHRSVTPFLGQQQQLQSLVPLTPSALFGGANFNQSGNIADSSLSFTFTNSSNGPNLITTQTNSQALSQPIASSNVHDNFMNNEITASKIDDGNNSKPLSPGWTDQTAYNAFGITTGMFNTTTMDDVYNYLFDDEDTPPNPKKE

zebrafish Estrogen Receptor (ER1), esr1 (gene 259252), sequence (P57717 whole entry, looked up, the tested form may be a part): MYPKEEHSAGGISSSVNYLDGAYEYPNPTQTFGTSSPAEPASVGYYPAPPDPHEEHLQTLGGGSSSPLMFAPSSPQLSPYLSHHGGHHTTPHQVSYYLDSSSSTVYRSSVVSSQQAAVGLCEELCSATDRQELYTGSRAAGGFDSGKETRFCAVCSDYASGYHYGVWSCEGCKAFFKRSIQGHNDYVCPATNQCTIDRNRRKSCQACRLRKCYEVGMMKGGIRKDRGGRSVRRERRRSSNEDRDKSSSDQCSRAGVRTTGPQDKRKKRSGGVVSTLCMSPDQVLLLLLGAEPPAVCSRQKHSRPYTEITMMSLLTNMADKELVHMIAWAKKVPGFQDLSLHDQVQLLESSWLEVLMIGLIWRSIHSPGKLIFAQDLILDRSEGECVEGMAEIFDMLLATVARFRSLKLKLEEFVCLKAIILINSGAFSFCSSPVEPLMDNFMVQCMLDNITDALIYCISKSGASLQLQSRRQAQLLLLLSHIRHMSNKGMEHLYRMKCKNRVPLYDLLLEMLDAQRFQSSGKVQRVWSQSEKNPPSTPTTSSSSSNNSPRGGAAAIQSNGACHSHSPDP
chicken Estrogen Receptor (ERa), ESR1 (gene 396099), sequence (P06212 whole entry, looked up, the tested form may be a part): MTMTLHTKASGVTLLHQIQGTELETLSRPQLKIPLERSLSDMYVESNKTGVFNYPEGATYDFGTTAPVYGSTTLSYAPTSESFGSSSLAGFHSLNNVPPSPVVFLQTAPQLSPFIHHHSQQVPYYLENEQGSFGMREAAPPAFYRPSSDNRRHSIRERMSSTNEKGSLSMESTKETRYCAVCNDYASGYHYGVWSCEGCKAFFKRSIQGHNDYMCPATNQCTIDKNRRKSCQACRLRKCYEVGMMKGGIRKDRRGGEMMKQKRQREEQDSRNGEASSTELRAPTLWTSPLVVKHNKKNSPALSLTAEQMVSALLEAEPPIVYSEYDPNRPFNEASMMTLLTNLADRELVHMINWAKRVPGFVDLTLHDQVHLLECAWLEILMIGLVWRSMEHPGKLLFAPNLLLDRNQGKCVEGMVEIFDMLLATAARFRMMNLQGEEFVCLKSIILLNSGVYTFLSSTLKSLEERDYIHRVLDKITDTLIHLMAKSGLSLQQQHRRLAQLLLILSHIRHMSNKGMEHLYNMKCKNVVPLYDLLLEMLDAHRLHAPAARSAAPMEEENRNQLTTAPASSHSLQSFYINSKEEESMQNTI

Consider `O=C(O)Cc1cc(I)c(Oc2ccc(O)c(I)c2)c(I)c1`, for which the compound was classed as inactive in [1], in test [2], in test [3], in test [4], in test [5] and in [6]. Further, the result in [7], in test [8] and in test [9] was inactive.
For the compound `CC(C)(c1cc(Br)c(O)c(Br)c1)c1cc(Br)c(O)c(Br)c1`, the compound was classed as inactive in test [3], in [6], in test [7] and in [9].
Take `Cc1c2ccccc2c(C)c2c1ccc1ccccc12`: the compound was classed as inactive in test [10], in test [1], in test [2], in test [4] and in test [8]. Besides, the concentration at half-maximal activity (AC50) is 8.83 µM (active) in test [3], 9020 nM (active) in test [5], 8.79 µM (active) in [6] and 23200 nM (active) in [7].
For the compound `CC1(C)NC(=O)N(c2ccc([N+](=O)[O-])c(C(F)(F)F)c2)C1=O`, the result in [10], in [2], in test [3], in test [4] and in test [6] was inactive. Moreover, the AC50 is 43 µM (active) in test [3]; 56.3 µM (active) in test [6]; 128 µM (active) and 100 µM (active) in [7].
In the case of `CC/C(=C(/CC)c1ccc(O)cc1)c1ccc(O)cc1`, the AC50 in test [2] is 1.41 nM (active); in test [3], 7.27e-05 µM (active); in [4], 0.243 nM (active); in test [6] it was 0.000213 µM (active); in test [7] it was 0.468 nM (active).
`C[C@]12CC[C@@H]3c4ccc(O)cc4CC[C@H]3[C@@H]1CCC2=O`: the AC50 in test [2] was 10.5 nM (active); in test [3], 0.00428 µM (active); in [4] it was 10.3 nM (active); in test [6], 0.00726 µM (active); in [7], 7.92 nM (active).
Regarding `O=c1c(-c2ccc(O)cc2)coc2cc(O)cc(O)c12`, the call in [10], in test [1] and in test [9] was inactive. Besides, the half-maximal activity concentration (AC50) in [3] was 467 nM (active) and 29.3 nM (active); in [4], 41.6 nM (active) and 4.15 nM (active); in test [6], 126 nM (active) and 17.4 nM (active); in test [7] it was 366 nM (active) and 55.1 nM (active).

The values above are taken from PubChem BioAssay (EPA / NIEHS).
